# Where a structure was tested more than once in an assay, its records may differ in their call. Activity calls are given as the source filed them. Rule for the calls: active = hit-call score of the fitted dose curve at least 0.9, where 1 is the maximum; inactive = score below 0.9.
# Read-out: Plasminogen activator inhibitor-1 (PAI1), SERPINE1 (gene 5054)
# Test: BSK_BE3C_PAI1: BioMAP Diversity Plus: BE3C Assay for Plasminogen activator inhibitor-1 (PAI1) Biomarker Activity (AID 2283037)
# Settings: primary human bronchial epithelial cells; actives raise or lower the signal
# Procedure: BSK_BE3C is a cell-based, multiplexed-readout assay that uses bronchial epithelial cell, a human lung primary cell, with measurements taken at 24 hours after chemical dosing in a 96-well plate.BSK_BE3C_PAI1 is an assay component measured in the BSK_BE3C assay. It measures PAI-1 antibody related to regulation of gene expression using ELISA technology.Data from the assay component BSK_BE3C_PAI1 was analyzed into 1 assay endpoint. This assay endpoint, BSK_BE3C_PAI1, was analyzed with bidirectional fitting relative to DMSO as the negative control and baseline of activity. Using a type of binding reporter, gain or loss-of-signal activity can be used to understand changes in the signaling as they relate to the gene SERPINE1. Furthermore, this assay endpoint can be referred to as a primary readout, because this assay has produced multiple assay endpoints where this one serves a signaling function. To generalize the intended target to other relatable targets, this assay endpoint is annotated to the cytokine intended target family, where the subfamily is plasmogen activator inhibitor.
# The levels of cell surface (or secreted, indicated by the prefix "s") biomarker endpoints were measured by ELISA. Overt cytotoxicity to cells in confluent adherent cultures (all systems other than the BT system) was assessed by measuring total protein levels using sulforhodamine B (SRB) staining in parallel cultures at the time of biomarker measurements, indicated as SRB endpoints. For proliferation assays for adherent cell types, individual cell types are cultured at sub-confluence and relative cell numbers quantified by SRB staining at time points optimized for each system (48 h: 3C and CASM3C systems; 72 h: BT and HDF3CGF systems; 96 h: SAg system). SRB was performed by staining cells with 0.1% SRB after fixation with 10% TCA and reading wells at 560 nm.Viability and proliferation of PBMC (T cells) was quantified by Alamar Blue reduction for the SAg and BT systems. For PBMC viability (referred to as PBMC Cytotoxicity within the assay endpoint names), cells were plated (75,000/well in a 96-well plate) and then chemical samples added for 1 h before addition of activators, SEB and TSST-1 (20 ng/mL final concentration each). Cells were incubated for 90 h. Then, Alamar Blue (20 uL/well) (Invitrogen, Cat DAL1100) was added for 6 h, and the plates were read with a fluorescence microplate reader at 546/580 nm (excitation/emission). For PBMC proliferation, cells were plated and activated as above but incubated for only 16 h prior to addition of Alamar Blue. Plates were read after 6 h.
SMILES,outcome,AC50
CCOP(=S)(OCC)SCS(=O)(=O)CC,inactive,
CCCCN(CCCC)N=O,inactive,
CCOP(=S)(S)OCC,inactive,
CCOP(=S)(NC(C)C)Oc1ccccc1C(=O)OC(C)C (stereo not given),inactive,
[N-]=[N+]=[N-],inactive,
CCOC(=O)c1ccccc1C(=O)OCC,inactive,
c1ccc2c(c1)sc1ccccc12,inactive,
C=CC(=O)OCC(CC)(COC(=O)C=C)COC(=O)C=C,,10.5 µM (active)
ClC(Cl)=C(c1ccc(Cl)cc1)c1ccccc1Cl,,10.3 µM (active)
CCOP(=S)(OCC)SCSc1ccc(Cl)cc1,inactive,
CC(Cc1ccc(OCC(=O)O)cc1)NCC(O)c1csc(C(F)(F)F)n1 (stereo not given),inactive,
O=P(OCC(Br)CBr)(OCC(Br)CBr)OCC(Br)CBr (stereo not given),inactive,
Nc1ccc2ccccc2c1,inactive,
CCCCc1ccccc1,inactive,
CCOP(=S)(Oc1ccc([N+](=O)[O-])cc1)c1ccccc1 (stereo not given),inactive,
Cc1ccc2c(c1N)C(=O)c1ccccc1C2=O,inactive,
CCOP(=S)(OCC)SCn1nnc2ccccc2c1=O,inactive,
CC(Cl)(Cl)C(=O)O,inactive,
FC(F)(F)C(F)(C(F)(F)F)C(F)(F)C(F)(F)CC1CO1 (stereo not given),inactive,
COCCOCCO,inactive,

SMILES,outcome,AC50
O=C(O)C(F)(F)C(F)(F)C(=O)O,inactive,
O=P(Oc1ccccc1)(Oc1ccccc1)Oc1ccccc1,,10.6 µM (active)
O=P1(N(CCCl)CCCl)NCCCO1 (stereo not given),inactive,
CCC1(c2ccccc2)C(=O)N=C(O)NC1=O (stereo not given),inactive,
O=C(O)C(F)(OC(F)(F)C(F)(F)C(F)(F)F)C(F)(F)F (stereo not given),inactive,0.22 µM (active)
COP(=O)(O)OC,inactive,
Cc1ccc(O)cc1C,inactive,
c1ccc2c(c1)Nc1ccccc1S2,inactive,
CC(C)Nc1ccc(Nc2ccccc2)cc1,inactive,
CCCCC(CC)COC(=O)c1c(Br)c(Br)c(Br)c(Br)c1C(=O)OCC(CC)CCCC (stereo not given),inactive,
OCC(F)(F)OC(F)(F)C(F)(F)OC(F)(F)C(F)(F)OC(F)(F)F,inactive,
CCNc1nc(Cl)nc(NC(C)(C)C)n1,inactive,
ClC(Cl)c1ccccc1,inactive,
CCCN(CCC)c1c([N+](=O)[O-])cc(C(C)C)cc1[N+](=O)[O-],inactive,
NC(=O)C(F)(F)C(F)(F)F,inactive,
CC(C)(C)c1ccccc1OP(=O)(Oc1ccccc1)Oc1ccccc1,inactive,
CC(O)C(F)(F)C(F)(F)F (stereo not given),inactive,
Cc1ccc([N+](=O)[O-])cc1C,inactive,
CCOS(=O)(=O)OCC,inactive,

# Source: PubChem BioAssay (EPA / NIEHS)
